PubChem BioAssay AID485318 (Broad Institute, 2010)
In all, about 1,400 compounds went through this assay and fewer than 10 were called active.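 The calls were made as follows: active = fluorescence-lowering compounds whose fitted half-maximal concentration is at or below ten times the highest valid dose tested; inconclusive = flat curve at 30 to 70% inhibition, or poor fit; inactive = the rest.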 Not all results are given here.

Target: Histone deacetylase 3 (Homo sapiens) (UniProt O15379)
Experiment: inhibition of human HDAC3 enzymatic activity – biochemical, fluorescence, cherry-picked samples, counter-screen for JMJD2C/GASC1 demethylase inhibitor project, dose response (AID 485318);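 also: enzyme preincubated with compound before substrate and trypsin were added; 0% = neutral control wells and -100% = SAHA positive control wells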
Conditions: recombinant HDAC3, fluorogenic peptide/trypsin coupled; series mostly up to 12 µM; activity change, negative = inhibition: at the top concentration

Sequence of Histone deacetylase 3 (Homo sapiens) (O15379 whole entry, looked up): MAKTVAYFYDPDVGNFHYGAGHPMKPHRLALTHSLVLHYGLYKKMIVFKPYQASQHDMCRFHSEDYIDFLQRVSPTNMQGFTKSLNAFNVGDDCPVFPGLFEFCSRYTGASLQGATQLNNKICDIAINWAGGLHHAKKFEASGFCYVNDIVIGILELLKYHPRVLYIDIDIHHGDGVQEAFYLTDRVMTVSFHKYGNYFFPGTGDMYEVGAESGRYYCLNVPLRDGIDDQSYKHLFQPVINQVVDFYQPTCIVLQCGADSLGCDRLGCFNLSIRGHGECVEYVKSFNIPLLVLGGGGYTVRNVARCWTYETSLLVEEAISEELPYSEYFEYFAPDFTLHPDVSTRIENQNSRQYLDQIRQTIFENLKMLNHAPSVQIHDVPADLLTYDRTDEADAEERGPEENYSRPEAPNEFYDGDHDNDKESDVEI

Row | Compound | activity change, negative = inhibition
1 | Cc1ccccc1N=C1N=C(N)c2ccccc21 | 1.05% (inactive)
2 | COc1cccc(C(c2nnnn2CCc2ccccc2)N2CCN(c3ccccc3)CC2)c1OC (centres undefined) | -0.0474% (inactive)
3 | O=C(O)c1ccc2cc(-c3ccccc3)[nH]c2c1 | -0.104% (inactive)
4 | Cc1cc(N(C)C)cc(C)[n+]1[O-] | 1.03% (inactive)
5 | CC(=O)Oc1ccc(NC(=O)Cc2ccccc2)c(C(=O)O)c1 | 0.179% (inactive)
6 | CCN(C[C@H]1N[C@@](Cc2ccccc2)(C(=O)OC)[C@H]2C(=O)N(C)C(=O)[C@@H]12)S(=O)(=O)c1ccccc1 | -0.222% (inactive)
7 | Cn1c(=O)n(C)c2cc(S(=O)(=O)N3CCOCC3)ccc21 | 1.24% (inactive)
8 | Cc1ccc(NC2=NCC(=O)N2Cc2ccc3c(c2)OCO3)c(C)c1 | 0.52% (inactive)
9 | CC1(C)CC2(CC(C)(C)N1)OC(=O)N1CCc3ccccc3C12C (centres undefined) | 0.0279% (inactive)
10 | CCCN(C(=O)Cc1ccc(S(=O)(=O)N2CCOCC2)s1)c1c(N)n(Cc2ccccc2)c(=O)[nH]c1=O | -0.39% (inactive)
11 | CC(=O)Nc1cc2c(cc1NC(=O)Cn1nc(-c3ccccc3)ccc1=O)OCCO2 | -0.351% (inactive)
12 | CCOc1ccccc1N(CC(=O)O)S(=O)(=O)c1ccc(C)cc1 | 0.686% (inactive)
13 | COc1ccc(/C=C2/CC/C(=C\c3ccc(OC)c(OC)c3OC)C2=O)c(OC)c1OC | 0.948% (inactive)
14 | COc1cc(NS(=O)(=O)c2ccc(NC(=O)c3ccc(C)o3)cc2)nc(OC)n1 | 0.178% (inactive)
15 | C[C@@H]1CN([C@H](C)CO)C(=O)c2cc(NC(=O)Cc3ccccc3)ccc2O[C@H]1CN(C)Cc1ccc(Oc2ccccc2)cc1 | 0.213% (inactive)
16 | CCOc1ccc(N2C(=O)CC(N(O)c3ccccc3)C2=O)cc1 (centres undefined) | 0.801% (inactive)
17 | CC1CN(Cc2c(O)ccc3c2oc(=O)c2ccccc23)CC(C)O1 (centres undefined) | -0.481% (inactive)
18 | COc1cc2c(cc1OC)C1=C(C#N)COCN1CC2 | -0.477% (inactive)
19 | CCNC(=S)NNC(=O)c1csc2c1CCC(C)C2 (centres undefined) | 0.337% (inactive)
20 | O=C(CN1C(=O)NC2(CCCC2)C1=O)Nc1nc(-c2ccccc2)cs1 | -0.418% (inactive)
21 | CC1CCCC(NC(=O)COC(=O)c2ccc(N(C)C)cc2)C1C (centres undefined) | 0.088% (inactive)
22 | COc1ccc(C(=O)NCc2nnc(SCC(=O)N3CCc4ccccc43)o2)cc1OC | -0.675% (inactive)

Row | Compound | activity change, negative = inhibition
23 | O=C(c1ccncc1)N1N=C(C2CCCCC2)CC1(O)C(F)(F)F (centres undefined) | 0.32% (inactive)
24 | CSc1nnnn1CCn1nnnc1SC | -0.14% (inactive)
25 | CS(=O)(=O)NC1c2cccc3cccc(c23)C1Sc1nncn1/N=C/c1ccco1 (centres undefined) | 0.4% (inactive)
26 | N#Cc1ccc(OCC(=O)N2CCN(S(=O)(=O)c3cccs3)CC2)cc1 | 0.818% (inactive)
27 | Cc1cc(C)n2nc(C(=O)N3CCCC(Nc4ccc(F)c(F)c4)C3)cc2n1 (centres undefined) | 0.457% (inactive)
28 | C=CCn1cnc2scc(-c3ccc(C)cc3)c2c1=O | 0.314% (inactive)
29 | CCCCCNc1nc(-c2ccccc2)nc(-n2ccnc2)n1 | -0.269% (inactive)
30 | CC(=O)C1=C(c2ccccc2)N(C(C)=O)n2c(C)nnc2S1 | -0.262% (inactive)
31 | CC1=C(C(=O)OCC2CCCO2)C(c2ccccc2OC(C)C)C2=C(CC(c3ccco3)CC2=O)N1 (centres undefined) | -0.466% (inactive)
32 | Cc1occc1-c1nnc(SCC(=O)Nc2ccccc2)n1C(C)c1ccccc1 (centres undefined) | 0.434% (inactive)
33 | CCN(Cc1nc(-c2ccccc2)no1)C(=O)c1ccco1 | -0.489% (inactive)
34 | Cc1nnc(N2C(=O)C(=O)/C(=C(/O)c3ccc4c(c3)CC(C)O4)C2c2ccccc2F)s1 (centres undefined) | 0.641% (inactive)
35 | CCC(C(=O)NCCCc1ccccc1)c1ccccc1 (centres undefined) | 0.435% (inactive)
36 | COCCCNC(=O)C1CCN(C(=O)Nc2ccc(Cl)cc2)CC1 | -0.45% (inactive)
37 | COC(=O)[C@]1(C)N[C@H](CN(C)S(=O)(=O)c2ccc(F)cc2)[C@@H]2C(=O)N(C)C(=O)[C@@H]21 | -0.842% (inactive)
38 | CC(=O)N1CCN(c2ccc(NC(=O)c3ccc4ccccc4c3)cc2)CC1 | 0.314% (inactive)
39 | CCN(CC)C(CNS(=O)(=O)c1ccc(Cl)cc1)c1ccccc1 (centres undefined) | -0.496% (inactive)
40 | CCNC(=S)NC(=NCc1cccnc1)Nc1nc(C)cc(C)n1 | 0.0784% (inactive)
41 | Cc1ccc(N2NC3(CCN(C(N)=O)CC3)NC2=O)cc1 | -0.0157% (inactive)
42 | C=CCNC(=S)NNC(=O)COc1cccc(Cl)c1 | -0.462% (inactive)
43 | O=C(O)c1ccccc1OCCOc1ccccc1C(=O)O | 0.223% (inactive)
44 | O=C1NCCC/C1=N/Nc1ccc(F)cc1 | 0.198% (inactive)

Row | Compound | activity change, negative = inhibition
45 | CC(C)NC(=O)N(C)C[C@H]1Oc2ccc(NS(=O)(=O)c3ccccc3)cc2C(=O)N([C@H](C)CO)C[C@H]1C | 0.293% (inactive)
46 | COc1ccc(-n2cc(C(=O)O)c3ccccc3c2=O)cc1 | 0.371% (inactive)
47 | O=C(C1CCCCC1)N1CCC(c2nc3c(nnn3Cc3c(F)cccc3Cl)c(=O)[nH]2)CC1 | -0.334% (inactive)
48 | Cc1ccc(C)c(Cn2c(C(=O)OC(C)C)cc3c2ccn3C)c1 | -0.102% (inactive)
49 | NC(=O)COc1cccc2cccnc12 | 0.026% (inactive)
50 | Cn1c(=O)c2[nH]c(=O)cnc2n(C)c1=S | 0.57% (inactive)
51 | Cn1nc(N)nc1N1CCN(c2ccc(F)cc2)CC1 | 0.182% (inactive)
52 | NS(=O)(=O)c1ccc(CNC(=S)Nc2ccc(F)c(Cl)c2)cc1 | 0.414% (inactive)
53 | O=C(O)c1ccc2c(c1)C(=O)N(CCC1=CCCCC1)C2=O | 0.227% (inactive)
54 | CC(C)N(Cc1ccccc1)C(=O)COC(=O)c1ccc2c(c1)OCCO2 | -0.449% (inactive)
55 | NC(=O)NC(=O)CSc1nnc(-c2ccco2)n1Cc1ccccc1 | 0.0902% (inactive)
56 | O=C(OCc1nnc(-c2ccccc2)o1)c1cc(S(=O)(=O)N2CCOCC2)c(Cl)cc1Cl | -0.233% (inactive)
57 | COc1ccc(C)cc1NC(=O)CN(C)S(=O)(=O)c1ccc2c(c1)CC(C)N2C(C)=O (centres undefined) | 0.478% (inactive)
58 | OC[C@H]1O[C@@H]2O[C@H]3[C@H](O)[C@@H](O)[C@@H](O[C@H]4[C@H](O)[C@@H](O)[C@@H](O[C@H]5[C@H](O)[C@@H](O)[C@@H](O[C@H]6[C@H](O)[C@@H](O)[C@@H](O[C@H]7[C@H](O)[C@@H](O)[C@@H](O[C@H]1[C@H](O)[C@H]2O)O[C@@H]7CO)O[C@@H]6CO)O[C@@H]5CO)O[C@@H]4CO)O[C@@H]3CO | -0.216% (inactive)
59 | Cc1ccc(C(=O)NCC(=O)OCC(=O)Nc2ccc(Cl)cc2C(F)(F)F)cc1C | -0.15% (inactive)
60 | O=c1[nH]cnc2c1c(-c1ccccc1)cn2-c1ccccc1 | 0.0419% (inactive)
61 | Cc1nc2nc(C)c(CCC(=O)NCc3ccc4c(c3)OCO4)c(C)n2n1 | 0.43% (inactive)
62 | O=c1[nH]cc(N2CCCCCC2)c(=O)[nH]1 | -0.0271% (inactive)
63 | O=C(NCc1nnc(SCC(=O)N2CCCCC2)o1)c1c(F)cccc1F | -0.609% (inactive)
64 | O=C(c1cccs1)N1CCN(S(=O)(=O)c2ccc(F)cc2)CC1 | 0.208% (inactive)
